Tau fibril FP: blocks human tau fibril formation measured by polarization; Potency, µM (top dose mostly 57.7 µM), without a hit: at the top dose activity, negative = inhibition, actives largely listed as inhibitors; K18 P301L tau heparin fibrillization, Alexa594 FP, 6 h; AID 1468; 0.39% of 280,000 active; further: potency means the concentration at half of the fitted maximal effect; nearly all actives have a fitted effect of over 55% in size
Target sequence (P10636 561-689 P618L limits assumed): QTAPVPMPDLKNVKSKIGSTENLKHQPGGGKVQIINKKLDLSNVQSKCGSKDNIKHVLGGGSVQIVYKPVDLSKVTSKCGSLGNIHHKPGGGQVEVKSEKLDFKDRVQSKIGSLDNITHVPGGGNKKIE
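Compound effects on tau fibrillization are measured by Alexa 594 fluorescence polarization (ex 555, em 632 nm). K18 P301L tau is used at 15 uM with 0.24 uM labeled tracer, and 20 uM heparin induces aggregation over 6 hr at 37 C.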
Sfp inh: Sfp phosphopantetheinyl transferase inhibition; Q9F4F7; Biochemical Sfp PPTase activity, qHTS; Potency, µM, without a hit: largest response in the series, negative = inhibition, usual class: inhibitors; 3.5% of 310,000 active;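 further: the enzyme is Sfp with the accession as filed and its product quenches rhodamine fluorescence; potency means the concentration at half of the fitted maximal effect; 0% = enzyme reaction without inhibitor and -100% = no enzyme wells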
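After 15 min at room temperature with compound, 15 nM Sfp received 5 uM rhodamine-CoA plus 12.5 uM BHQ-2-ybbR (50 mM Hepes pH 7.6, 10 mM MgCl2). Rate came from the fluorescence difference over 30 min, ex 525/em 598 nm.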
Tau fluor cs: counter-screen for tau fibril formation inhibitors; Potency, µM (series often up to 57.7 µM), for inactives: top-dose activity change, negative = decrease; AID 1463; tau K18 P301L Alexa594 fluorescence, heparin fibrillization; 0.93% of 280,000 active; further: potency means the concentration at half of the fitted maximal effect; nearly all actives have a fitted effect of over 55% in size
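Human tau K18 P301L (15 uM unlabeled, 0.24 uM Alexa 594-labeled) in 100 mM sodium acetate pH 7 with 20 uM heparin, 6 hr at 37 C. ThT 30 uM added, 1 hr ambient; Alexa 594 FP and total fluorescence read at 555/632 nm.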
Tau ThT inhib: inhibitors of human tau fibril formation, thioflavin T binding. recombinant tau K18 P301L, heparin-induced fibrillization, ThT fluorescence. Potency, µM (series often up to 57.4 µM), for inactives: at the top dose activity, negative = inhibition, hits mostly inhibitors. 2.1% of 270,000 active; further: potency means the concentration at half of the fitted maximal effect; nearly all actives have a fitted effect of over 55% in size
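Using a mix of unlabeled (15 uM) and Alexa 594-labeled (0.24 uM) tau K18 P301L, heparin-triggered fibrillization over 6 hr at 37 C was scored by ThT fluorescence.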
Coupling enz: counter-screen for Giardia aldolase inhibitors: coupling enzyme system. coupling enzyme system counterscreen, AmpLite Red fluorescence. activity change, negative = inhibition, % at 58.2 µM, hits read low. 0.67% of 290,000 active. AID 2472; in the data active means activity change below about -30%
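Counterscreen of the coupled detection system alone, without aldolase: glyceraldehyde-3-phosphate coupling enzymes plus AmpLite Red readout. Compounds at 57.5 uM final, 10 min RT preincubation, 20 min RT reaction, fluorescence 525/598 nm.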
Starred values were filed as active, the others as inactive; u = inconclusive; x = no result given; [ ] = remark or other dose. Shown are actives, neighbours in structure and some others; about 5.2% of the full set was active somewhere. Unless noted, the call rests on the fitted dose curve; in most records, active means well fitted curve in the direction sought with a large enough effect; inconclusive means small, poorly fitted or top-dose-only effect, or another doubt; inactive means no such curve, though single readings can be large; an effect the other way counts as inactive or inconclusive. Unless noted, on the % scale 0 is the no-effect control and ±100 the full control effect.

SMILES	Tau fibril FP	Sfp inh	Tau fluor cs	Tau ThT inhib	Coupling enz
CC(NC(=O)Nc1ccc(O)cc1)(C(F)(F)F)C(F)(F)F	u	-4%	u	22µM*	-33*
Nc1c(C(=O)c2ccc(Cl)cc2)sc2nsc(SCCN3CCOCC3)c12	5%	u	u	u	0
Cc1ccc(Nc2nnc(-c3ccc4c(c3)OCO4)o2)c(C)c1	2%	50µM*	-10%	u	-2
Cc1ccc(-c2nc(NC(=O)CSc3nnc4scc(-c5ccccc5)n34)ns2)cc1	-8%	35µM*	-10%	-13%	7
CC(=O)OC1CC(OC(C)=O)[C@]2(C)C(CC(=O)[C@]3(C)C2CC[C@@]2(C)C(c4ccoc4)OC(=O)C4O[C@@]423)C1(C)C (some centres undefined)	32µM*	-10%	-21%	25µM*	2
COc1cc(-c2nc(-c3ccc(Br)o3)no2)cc(OC)c1OC	-6%	-7%	-12%	-11%	6
CCCOc1ccc(C2c3c(-c4ccccc4O)n[nH]c3C(=O)N2CCc2ccccc2)cc1OCC (centres undefined)	-10%	x	u	u	x
COc1cc2sc(C)nc2c2ccccc12	x	-9%	x	x	-32*
COc1ccc2[nH]c(=O)c(CN(Cc3cccs3)C(=S)Nc3cccc(C)c3)cc2c1	u	-10%	u	-7%	-2
N[C@H](CSSC[C@@H](N)C(=O)O)C(=O)O	x	23%	x	x	-2
CC[C@H](C)[C@H](NC(=O)[C@H](C)NC(=O)[C@H](CC(=O)O)NC(=O)[C@H](CO)NC(=O)[C@@H](N)Cc1cnc[nH]1)C(=O)N[C@@H](Cc1ccccc1)C(=O)N[C@H](C(=O)N[C@@H](CCC(N)=O)C(=O)N[C@@H](CCC(N)=O)C(=O)N[C@@H](Cc1ccc(O)cc1)C(=O)N[C@@H](CO)C(=O)N[C@@H](CCCCN)C(=O)N[C@@H](CC(C)C)C(=O)N[C@@H](CC(C)C)C(=O)N[C@@H](C)C(=O)N[C@@H](CCCCN)C(=O)N[C@@H](CC(C)C)C(=O)N[C@@H](C)C(=O)N[C@@H](CC(C)C)C(=O)N[C@@H](CCC(N)=O)C(=O)N[C@@H](CCCCN)C(=O)N[C@@H](Cc1ccc(O)cc1)C(=O)N[C@@H](CC(C)C)C(=O)N[C@@H](C)C(=O)N[C@@H](CO)C(=O)N[C@H](C(=O)N[C@@H](CC(C)C)C(=O)NCC(=O)N[C@@H](CO)C(=O)N[C@@H](CCCNC(=N)N)C(=O)N[C@H](C(=O)N[C@@H](CO)C(=O)N1CCC[C@H]1C(=O)N1CCC[C@H]1C(=O)N1CCC[C@H]1C(N)=O)[C@@H](C)O)[C@@H](C)CC)[C@@H](C)O	x	22%	x	x	1
COc1cc(OC)c(NC(=O)N2CCc3cc(S(=O)(=O)N4CCC(C)CC4)ccc32)cc1Cl	13%	x	-7%	1%	x
COc1ccc(-c2nc3cnc(N4CCNCC4)nc3n(CCC#N)c2=O)cc1	x	6%	x	x	2
O=C(NC(=S)Nc1ccccc1)c1cccs1	x	45µM*	x	x	-4
Cc1c(/C=C(\C#N)C(=O)Nc2cccc(Cl)c2)c2ccccc2n1Cc1ccccc1Cl	-9%	x	-16%	-10%	x
Oc1c(C(c2ccccc2)N2CCCCC2)sc2ncnn12 (centres undefined)	2%	7%	-1%	-4%	0
COc1ccc(Cl)cc1Nc1ccc2cc(S(=O)(=O)N3CCCCC3)ccc2n1	0%	x	10µM*[quencher]	-9%	x
O=S(=O)(Nc1ccc(-c2csc(-c3ccccc3)n2)cc1)c1ccc(F)cc1	11µM*	18%	u	-9%	-6
Cc1cccc(-c2nsc(SCC(=O)Nc3nccs3)n2)c1	-4%	50µM*	-11%	-11%	-1
COc1ccc(S(=O)(=O)CCC(=O)NCc2ccc(C)o2)cc1	x	50µM*	x	x	3
Cc1nc2ccccn2c1-c1ccnc(=S)[nH]1	u	10µM*	-14%	u	-3
CC[n+]1c(/C=C/N(C)c2ccccc2)n(-c2ccccc2)c2ccc(-c3nc4ccccc4s3)cc21	x	45µM*	x	x	5
O=S(=O)(c1ccccc1)c1nc(Nc2cccc(O)c2)sc1Cl	1%	-16%	u	-7%	0
O=C(Nc1nc(-c2ccccc2)cs1)c1ccccc1NS(=O)(=O)c1ccc(F)cc1	u	-3%	u	14µM*	9
COc1ccccc1/C=N/Nc1cc(C)nc(N2CCOCC2)n1	14%	16%	u	x	-1
SMILES	Tau fibril FP	Sfp inh	Tau fluor cs	Tau ThT inhib	Coupling enz
CCN(CC)C(=O)CSC1=Nc2ccccc2C2=NC(Cc3c[nH]c4ccccc34)C(=O)N12 (centres undefined)	1%	50µM*	-7%	-13%	-28
CCOC(=O)N1CCC(=NNc2nc(C)cc(=O)[nH]2)CC1	-13%	79µM*	-10%	u	-2
Cc1cc(C)nc(SCC(=O)c2ccc(O)cc2O)n1	u	45µM*	-20%	-8%	12
O=C(Cn1nnc(-c2ccccc2)n1)N/N=C/c1cccc([N+](=O)[O-])c1	4%	-1%	-27%	-10%	-6
Cc1ccc(Cn2c(C(=O)O)c(CNC3CCCCCC3)c3ccc(C)cc32)cc1	14%	x	6%	-2%	x
COc1cc(CNc2ncnc3ccc(-c4c(C)noc4C)cc23)cc(OC)c1OC	x	9%	x	x	2
Cc1nnc(N2C(=O)C(O)=C(C(=O)c3ccco3)C2c2ccc(C(C)C)cc2)s1 (centres undefined)	5%	56µM*	13%	1%	5
COC(=O)C1=C(C)N(Cc2ccccc2)C2=C(C(=O)c3ccccc3)C(c3ccccc3)[C@@](O)(C(=O)OC)C(=O)N2C1c1ccccc1 (some centres undefined)	-9%[11.6 µM]	-1%	-6%[11.6 µM]	u	2
COc1ccc(N2CCC(CNC(=S)Nc3ccc(C)cc3C)C2)cc1 (centres undefined)	9%	50µM*	u	u	-25
CCOC(=O)c1c(NC(=O)c2ccoc2C)sc(C(=O)N(C)C)c1C	-11%	-9%	-6%	-1%	0
Cc1cc(C)c(Cn2c(=O)n(CCCCCC(=O)NCc3ccc4c(c3)OCO4)c(=O)c3sccc32)c(C)c1	7%	x	1%	-1%	x
CCOC(=O)CSc1nnc(-c2ccccc2)c(-c2ccccc2)n1	x	-2%	x	x	0
CCCCCCCCCCC[N+](C)(C)CC/C=C1/c2ccccc2Sc2ccc(Cl)cc21	x	40µM*	x	x	0
CCOc1ccc(N(CC)S(=O)(=O)c2cc(Br)cc3c2N(C(C)=O)C(C)C3)cc1 (centres undefined)	4%	x	-22%	-14%	x
NS(=O)(=O)c1ccc(N=Nc2c(-c3ccccc3)[nH]n(-c3nc(-c4ccccc4)cs3)c2=O)cc1	u	12%	8.9µM*[quencher]	1.8µM*	1
Cc1ccc(-n2c(N)c(C(=O)N3CCCCC3)sc2=S)cc1	9%	45µM*	-20%	u	2
CC1=NOC(=O)/C1=C/c1ccc(O)c(Br)c1	x	-29%	x	x	9
CC(=O)Nc1ccc(OCC(=O)N2CCC(Cc3ccccc3)CC2)cc1	0%	-7%	-11%	-9%	3
CC(C)N(Cc1ccccc1)C(=O)C1CCCN(c2ncnc3onc(-c4ccc(F)cc4)c23)C1 (centres undefined)	1%	x	1%	1%	x
Cc1ccc(-c2csc(NC(=O)c3cccc([N+](=O)[O-])c3)n2)cc1	-7%	9%	-24%	-10%	5
COc1ccc(-c2nc(/C=C3\C(C)=Nc4ccccc43)c(O)o2)cc1	u	u	8.9µM*[quencher]	4µM*	-5
COc1ccc(C2NC(=O)C(C#N)=C(S)N2c2cccc(C)c2)cc1OC (centres undefined)	u	32µM*	-15%	u	3
O=C(N=Nc1c(O)[nH]c2ccccc12)c1cc(-c2cccs2)[nH]n1	-6%	-28%	u	x	-17
O=C1C=C(NC2=CC3OC(c4ccccc4)OCC3OC2=O)CCC1 (centres undefined)	u	-39%	-10%	28µM*	1

Screening results deposited in PubChem by National Center for Advancing Translational Sciences (NCATS).
